PubChem BioAssay (NCI)
About 83,000 compounds went through this panel and 20% of them were active in at least one assay; those are over-represented in the sample as a whole.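 Activity criterion: percent growth below 10, measured after cells in 96-well plates were exposed to a single compound concentration for 48 hours.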 Unmarked numbers belong to inactive results. The source made the active and inactive calls.

Key:
Experiment in all cases: NCI-60 one-dose screen, 48 h (100 = growth as untreated, 0 = no growth, -100 = all killed)
Conditions in all cases: 10 µM unless noted
[1] = test system: SR leukemia
[2] = test system: RPMI-8226 leukemia
[3] = test system: OVCAR-8 ovarian
[4] = test system: OVCAR-5 ovarian
[5] = test system: OVCAR-4 ovarian
[6] = test system: SK-OV-3 ovarian
[7] = test system: IGROV1 ovarian
[8] = test system: OVCAR-3 ovarian
[9] = test system: HS 578T breast
[10] = test system: NCI/ADR-RES ovarian
[11] = test system: T-47D breast
[12] = test system: BT-549 breast
[13] = test system: MDA-MB-435 melanoma
[14] = test system: SW-620 colon
[15] = test system: MCF7 breast
[16] = test system: HCT-116 colon
[17] = test system: HCC-2998 colon
[18] = test system: KM12 colon

## Cc1ccc(S(=O)(=O)NCCCNc2nc(Nc3ccc(N4CCN(C)CC4)cc3)nc3ccsc23)cc1
[1]
  growth: 4.16% (active)
[2]
  growth: 6.57% (active)
[3]
  growth: 40%
[4]
  growth: 73.9%
[5]
  growth: 23.7%
[6]
  growth: 117%
[7]
  growth: 57.1%
[8]
  growth: 14.6%
[9]
  growth: 44%
[10]
  growth: 70.4%
[11]
  growth: 17.2%
[12]
  growth: -1% (active)
[13]
  growth: 0.595% (active)
[14]
  growth: 20.5%
[15]
  growth: 19%
[16]
  growth: 5.69% (active)
[17]
  growth: 27.3%
[18]
  growth: 35.8%

## N#Cc1c(-c2cccs2)cc(-c2cnccn2)nc1SCC(=O)N/N=C/c1cccs1
[1]
  growth: 74.7%
[2]
  growth: 25.1%
[3]
  growth: 56.3%
[4]
  growth: 82.8%
[5]
  growth: 72.1%
[6]
  growth: 56.5%
[7]
  growth: 74.6%
[8]
  growth: 62.3%
[9]
  growth: 58.7%
[10]
  growth: 52.9%
[11]
  growth: 50.1%
[12]
  growth: 42.5%
[13]
  growth: 51%
[14]
  growth: 43.2%
[15]
  growth: 32.1%
[16]
  growth: 0.402% (active)
[17]
  growth: 43.1%
[18]
  growth: 47.6%

## CCC(=C(c1ccc(OCCN2CCCCCC2)cc1)c1ccc(OCCN2CCCCCC2)cc1)c1ccc(Cl)cc1
[1]
  growth: -5.89% (active)
[2]
  growth: -29.7% (active)
[3]
  growth: 2.46% (active)
[4]
  growth: 58.3%
[5]
  growth: 47.2%
[6]
  growth: 96.7%
[7]
  growth: 2.76% (active)
[8]
  growth: 30.8%
[9]
  growth: -51% (active)
[10]
  growth: 29.4%
[11]
  growth: 27.1%
[12]
  growth: 86.2%
[13]
  growth: -85.8% (active)
[14]
  growth: -49.2% (active)
[16]
  growth: -88.9% (active)
[17]
  growth: -86% (active)
[18]
  growth: 4.43% (active)

## COc1cc(NC(=O)Nc2cccc(-c3cc(=O)c4c(OC)c(OC)c(OC)cc4o3)c2)cc(OC)c1OC
[1]
  growth: 54.5%
[2]
  growth: 31.4%
[3]
  growth: 38.4%
[4]
  growth: 79.5%
[5]
  growth: 65.5%
[6]
  growth: 111%
[7]
  growth: 34.5%
[8]
  growth: 40.1%
[9]
  growth: 17.1%
[10]
  growth: 82.4%
[11]
  growth: 11.9%
[12]
  growth: 31.9%
[13]
  growth: 57.1%
[14]
  growth: 41.3%
[15]
  growth: 40.7%
[16]
  growth: 28.9%
[17]
  growth: 60.7%
[18]
  growth: 38.7%

## COc1ccc(NC2=C(Br)C(=O)C(C)=C(C)C2=O)cc1OC
[1]
  growth: 71.2%
[2]
  growth: 70.8%
[3]
  growth: 96%
[4]
  growth: 121%
[5]
  growth: 14.1%
[6]
  growth: 83.8%
[7]
  growth: 86%
[8]
  growth: 107%
[9]
  growth: 97.6%
[10]
  growth: 97.3%
[11]
  growth: -8.45% (active)
[12]
  growth: 112%
[13]
  growth: 102%
[14]
  growth: 107%
[15]
  growth: 72.1%
[16]
  growth: 90.7%
[17]
  growth: 102%
[18]
  growth: 59.2%

## C#CCN(C)CCCOc1ccc(NC(=O)CCCCCCCCC(=O)NO)cc1Cl
[1]
  growth: 32.7%
[2]
  growth: 40.2%
[3]
  growth: 53.4%
[4]
  growth: 68.8%
[5]
  growth: 74.3%
[6]
  growth: 84.8%
[7]
  growth: 71.5%
[8]
  growth: 73.7%
[9]
  growth: 70.3%
[10]
  growth: 82.7%
[11]
  growth: 72.6%
[12]
  growth: 92.5%
[13]
  growth: 74.2%
[14]
  growth: 63.1%
[16]
  growth: 39.2%
[17]
  growth: 71.8%
[18]
  growth: 83.4%

## C/C(CC1(O)C(=O)Nc2ccccc21)=N\O (stereo not given)
[1]
  growth: 100%
[2]
  growth: 100%
[3]
  growth: 101%
[4]
  growth: 99.2%
[5]
  growth: 95.1%
[6]
  growth: 108%
[7]
  growth: 97.9%
[8]
  growth: 106%
[9]
  growth: 97.4%
[10]
  growth: 95.9%
[11]
  growth: 83.7%
[12]
  growth: 101%
[13]
  growth: 104%
[14]
  growth: 94.5%
[16]
  growth: 98.1%
[17]
  growth: 111%
[18]
  growth: 101%

## O=C(CCCCCCNC(=O)C(O)(O)C(F)(F)F)Nc1ccc(Cl)cc1
[1]
  growth: 12.1%
[2]
  growth: 20.1%
[3]
  growth: 11.9%
[4]
  growth: 9.85% (active)
[5]
  growth: 47.4%
[6]
  growth: -6.99% (active)
[7]
  growth: 27.8%
[8]
  growth: 24.9%
[9]
  growth: 33.2%
[10]
  growth: 24.6%
[11]
  growth: 10.5%
[12]
  growth: 45.9%
[13]
  growth: 11.6%
[14]
  growth: 5.2% (active)
[15]
  growth: 17.3%
[16]
  growth: 3.99% (active)
[17]
  growth: 25.6%
[18]
  growth: 20.6%

## Cc1ccccc1NC(=O)Nc1nc2ccc([N+](=O)[O-])cc2s1
[1]
  growth: 6.41% (active)
[2]
  growth: 5.55% (active)
[3]
  growth: 9.56% (active)
[4]
  growth: 16.9%
[5]
  growth: 3.62% (active)
[6]
  growth: -19.4% (active)
[7]
  growth: 22.6%
[8]
  growth: 10.1%
[9]
  growth: 24.1%
[10]
  growth: 6.24% (active)
[11]
  growth: -10.8% (active)
[12]
  growth: -2.98% (active)
[13]
  growth: 5.39% (active)
[14]
  growth: 11.6%
[16]
  growth: 2.44% (active)
[17]
  growth: 24.6%
[18]
  growth: 4.18% (active)

## COC(=O)N1CCN(CCNCc2ccc(NC(=O)c3ccc(C)c(C#Cc4cnc5cccnn45)c3)cc2C(F)(F)F)CC1
[1]
  growth: -7.7% (active)
[2]
  growth: -6.11% (active)
[3]
  growth: 31.6%
[4]
  growth: 46.2%
[5]
  growth: 31.1%
[6]
  growth: 83.1%
[7]
  growth: 11.3%
[8]
  growth: 64.8%
[9]
  growth: -2.16% (active)
[10]
  growth: 6.71% (active)
[11]
  growth: 34%
[12]
  growth: 24.1%
[13]
  growth: -21.8% (active)
[14]
  growth: 14.6%
[15]
  growth: -6.54% (active)
[16]
  growth: 4.9% (active)
[17]
  growth: 14.4%
[18]
  growth: 4.91% (active)

## NNc1nnc2nc(Nc3ccccc3)nc(Nc3ccc(S(N)(=O)=O)cc3)n12
[1]
  growth: 93.3%
[2]
  growth: 99.4%
[3]
  growth: 107%
[4]
  growth: 103%
[5]
  growth: 112%
[6]
  growth: 113%
[7]
  growth: 98.3%
[8]
  growth: 110%
[9]
  growth: 99.6%
[10]
  growth: 99.6%
[11]
  growth: 109%
[12]
  growth: 107%
[13]
  growth: 108%
[14]
  growth: 104%
[16]
  growth: 107%
[17]
  growth: 104%

## C#CCOc1ccccc1C(OC(=O)c1ccccc1)C(=O)NC(C)(C)C(C)(C)C (stereo not given)
[1]
  growth: 64.7%
[2]
  growth: 74%
[3]
  growth: 89.3%
[4]
  growth: 102%
[5]
  growth: 85.9%
[6]
  growth: 95.8%
[7]
  growth: 68.9%
[8]
  growth: 99.9%
[9]
  growth: 91.1%
[10]
  growth: 87%
[11]
  growth: 73.5%
[12]
  growth: 85%
[13]
  growth: 96.2%
[14]
  growth: 96.9%
[15]
  growth: 79.9%
[16]
  growth: 60.5%
[17]
  growth: 96.1%
[18]
  growth: 92.7%
